Reference: the supplement of paper PMC11732987, “Enantioselective OTUD7B fragment discovery through chemoproteomics screening and high-throughput optimisation” (Communications Chemistry, 2025)

Experiments:
Assay in all cases: log2 ratio of Biotin-Ahx-Ub-VS probe labelling (fragment/DMSO); higher = less target engagement (more negative = stronger competition), active = hit call of the paper (q ≤ 0.05, log2 ratio ≤ -1)
Details in all cases: compound concentration: 200 uM; treatment time: 3 h
[1] = target: T1, USP19 (UniProt O94966)
T1 sequence (whole entry): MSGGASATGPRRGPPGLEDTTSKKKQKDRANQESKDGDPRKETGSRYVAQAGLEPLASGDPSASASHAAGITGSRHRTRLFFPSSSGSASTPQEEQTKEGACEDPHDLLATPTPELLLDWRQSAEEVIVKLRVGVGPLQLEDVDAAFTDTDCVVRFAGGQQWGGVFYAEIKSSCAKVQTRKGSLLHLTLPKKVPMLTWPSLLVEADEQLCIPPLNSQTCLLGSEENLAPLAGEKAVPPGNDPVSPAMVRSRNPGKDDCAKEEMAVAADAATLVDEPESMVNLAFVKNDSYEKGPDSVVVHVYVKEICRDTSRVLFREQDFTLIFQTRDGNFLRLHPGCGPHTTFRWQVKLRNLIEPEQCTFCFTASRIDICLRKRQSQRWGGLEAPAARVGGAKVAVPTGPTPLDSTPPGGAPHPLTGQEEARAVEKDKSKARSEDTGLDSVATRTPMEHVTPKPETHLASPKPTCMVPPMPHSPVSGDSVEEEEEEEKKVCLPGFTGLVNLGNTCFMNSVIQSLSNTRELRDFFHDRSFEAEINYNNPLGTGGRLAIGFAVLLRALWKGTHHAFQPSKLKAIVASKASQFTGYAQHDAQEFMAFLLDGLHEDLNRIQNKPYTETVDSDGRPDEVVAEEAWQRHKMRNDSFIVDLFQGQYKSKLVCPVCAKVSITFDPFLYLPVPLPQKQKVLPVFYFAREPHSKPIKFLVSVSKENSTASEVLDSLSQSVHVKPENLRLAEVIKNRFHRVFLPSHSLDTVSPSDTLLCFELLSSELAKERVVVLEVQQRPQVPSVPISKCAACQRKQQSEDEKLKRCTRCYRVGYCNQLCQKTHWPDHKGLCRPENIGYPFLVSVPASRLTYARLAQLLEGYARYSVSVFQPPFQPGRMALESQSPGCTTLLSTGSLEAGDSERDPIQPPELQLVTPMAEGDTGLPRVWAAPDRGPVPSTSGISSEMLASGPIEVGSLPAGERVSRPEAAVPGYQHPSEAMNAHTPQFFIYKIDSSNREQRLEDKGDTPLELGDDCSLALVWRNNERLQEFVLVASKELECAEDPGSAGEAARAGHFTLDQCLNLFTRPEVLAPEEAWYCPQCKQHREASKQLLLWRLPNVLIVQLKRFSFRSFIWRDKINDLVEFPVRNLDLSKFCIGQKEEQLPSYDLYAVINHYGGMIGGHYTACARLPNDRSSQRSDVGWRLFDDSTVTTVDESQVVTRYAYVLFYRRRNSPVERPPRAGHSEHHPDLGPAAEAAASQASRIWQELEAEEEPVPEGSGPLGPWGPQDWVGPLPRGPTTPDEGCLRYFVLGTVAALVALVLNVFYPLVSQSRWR
How it was run: (§1)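 Global-median-normalised Spectronaut label-free quantities were compared by unpaired t-test, and values are average log2 ratios of fragment over vehicle. Only proteins with ≥2 unique peptides were used. HEK293T lysate (495 µg per sample) was treated in triplicate with fragment at 200 µM or vehicle for 3 h and then with Biotin-Ahx-Ub-VS at 0.5 µM final for 1 h. Labelled DUBs were then NeutrAvidin-enriched, digested with LysC and trypsin, and run by diaPASEF LC-MS/MS.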

[2] = target: T2, USP22 (UniProt Q9UPT9)
T2 sequence (whole entry): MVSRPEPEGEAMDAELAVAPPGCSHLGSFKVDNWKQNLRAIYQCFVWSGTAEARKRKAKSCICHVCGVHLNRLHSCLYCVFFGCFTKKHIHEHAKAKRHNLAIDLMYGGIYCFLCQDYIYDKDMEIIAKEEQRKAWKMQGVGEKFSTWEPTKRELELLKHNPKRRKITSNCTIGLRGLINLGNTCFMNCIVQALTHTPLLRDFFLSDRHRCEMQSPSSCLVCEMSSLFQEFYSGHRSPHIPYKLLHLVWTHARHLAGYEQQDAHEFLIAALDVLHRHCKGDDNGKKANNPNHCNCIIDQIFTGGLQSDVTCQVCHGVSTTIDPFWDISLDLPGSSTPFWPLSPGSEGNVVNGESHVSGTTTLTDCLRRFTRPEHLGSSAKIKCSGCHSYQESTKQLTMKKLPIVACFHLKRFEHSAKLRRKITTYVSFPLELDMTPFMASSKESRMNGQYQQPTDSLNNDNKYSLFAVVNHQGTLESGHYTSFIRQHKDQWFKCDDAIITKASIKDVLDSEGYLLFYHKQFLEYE
How it was run: as §1

[3] = target: USP24 (UniProt Q9UPU5)
How it was run: as §1

[4] = target: T3, USP25 (UniProt Q9UHP3)
T3 sequence (whole entry): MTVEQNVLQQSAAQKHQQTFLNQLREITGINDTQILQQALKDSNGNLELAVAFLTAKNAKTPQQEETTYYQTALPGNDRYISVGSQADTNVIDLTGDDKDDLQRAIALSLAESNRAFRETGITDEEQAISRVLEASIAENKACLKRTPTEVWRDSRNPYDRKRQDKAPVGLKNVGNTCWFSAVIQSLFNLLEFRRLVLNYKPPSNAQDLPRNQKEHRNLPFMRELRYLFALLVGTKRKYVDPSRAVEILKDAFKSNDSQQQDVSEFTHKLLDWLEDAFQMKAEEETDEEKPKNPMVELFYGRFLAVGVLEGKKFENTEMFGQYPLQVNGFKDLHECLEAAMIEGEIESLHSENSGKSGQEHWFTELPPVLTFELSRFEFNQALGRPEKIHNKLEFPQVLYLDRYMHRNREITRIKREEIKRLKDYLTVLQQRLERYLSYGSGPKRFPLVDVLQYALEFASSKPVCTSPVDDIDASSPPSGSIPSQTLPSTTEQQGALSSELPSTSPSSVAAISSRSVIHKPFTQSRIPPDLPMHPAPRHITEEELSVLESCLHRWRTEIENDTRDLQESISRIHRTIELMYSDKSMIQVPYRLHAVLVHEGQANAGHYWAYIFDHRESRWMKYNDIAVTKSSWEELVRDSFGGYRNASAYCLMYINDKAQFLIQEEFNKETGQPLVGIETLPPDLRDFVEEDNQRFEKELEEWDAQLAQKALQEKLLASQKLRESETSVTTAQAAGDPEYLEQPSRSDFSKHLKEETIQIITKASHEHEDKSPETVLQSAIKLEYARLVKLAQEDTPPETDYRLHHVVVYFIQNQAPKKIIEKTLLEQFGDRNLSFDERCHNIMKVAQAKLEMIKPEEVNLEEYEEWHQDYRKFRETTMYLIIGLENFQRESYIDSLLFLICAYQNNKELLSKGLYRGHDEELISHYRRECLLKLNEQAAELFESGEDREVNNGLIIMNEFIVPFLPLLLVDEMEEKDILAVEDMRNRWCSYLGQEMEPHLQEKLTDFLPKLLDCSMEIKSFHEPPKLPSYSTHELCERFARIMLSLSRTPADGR
How it was run: as §1

[5] = target: T4, USP28 (UniProt Q96RU2)
T4 sequence (whole entry): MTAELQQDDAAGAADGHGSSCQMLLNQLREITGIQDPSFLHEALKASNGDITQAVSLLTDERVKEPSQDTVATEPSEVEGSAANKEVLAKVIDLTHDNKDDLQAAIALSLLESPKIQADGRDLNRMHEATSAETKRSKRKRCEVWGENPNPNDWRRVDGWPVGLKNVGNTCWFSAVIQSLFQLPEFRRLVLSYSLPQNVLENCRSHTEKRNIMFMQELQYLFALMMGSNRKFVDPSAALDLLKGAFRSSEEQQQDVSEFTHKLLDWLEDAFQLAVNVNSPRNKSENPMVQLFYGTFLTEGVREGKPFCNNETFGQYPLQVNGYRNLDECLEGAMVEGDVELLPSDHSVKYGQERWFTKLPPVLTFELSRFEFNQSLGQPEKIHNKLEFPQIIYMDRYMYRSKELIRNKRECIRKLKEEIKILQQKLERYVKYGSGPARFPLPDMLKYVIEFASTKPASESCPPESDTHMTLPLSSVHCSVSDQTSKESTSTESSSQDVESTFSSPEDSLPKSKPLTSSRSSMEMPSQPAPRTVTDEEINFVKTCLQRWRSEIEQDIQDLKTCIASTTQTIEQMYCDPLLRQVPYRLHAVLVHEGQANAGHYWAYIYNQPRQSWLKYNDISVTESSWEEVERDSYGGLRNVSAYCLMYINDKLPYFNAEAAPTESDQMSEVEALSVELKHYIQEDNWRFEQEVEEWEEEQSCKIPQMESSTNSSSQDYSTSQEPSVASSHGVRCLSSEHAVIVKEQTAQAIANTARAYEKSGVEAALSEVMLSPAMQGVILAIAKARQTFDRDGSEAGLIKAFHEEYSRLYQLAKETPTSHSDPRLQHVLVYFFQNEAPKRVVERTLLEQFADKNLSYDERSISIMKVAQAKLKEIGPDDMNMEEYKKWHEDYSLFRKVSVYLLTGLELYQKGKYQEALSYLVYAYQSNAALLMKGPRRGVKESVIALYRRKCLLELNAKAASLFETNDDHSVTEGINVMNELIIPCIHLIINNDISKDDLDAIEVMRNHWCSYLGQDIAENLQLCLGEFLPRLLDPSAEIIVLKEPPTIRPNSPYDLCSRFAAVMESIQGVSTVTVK
How it was run: as §1

Measured: log2 ratio of Biotin-Ahx-Ub-VS probe labelling

Chain of USP24 (Q9UPU5 whole entry): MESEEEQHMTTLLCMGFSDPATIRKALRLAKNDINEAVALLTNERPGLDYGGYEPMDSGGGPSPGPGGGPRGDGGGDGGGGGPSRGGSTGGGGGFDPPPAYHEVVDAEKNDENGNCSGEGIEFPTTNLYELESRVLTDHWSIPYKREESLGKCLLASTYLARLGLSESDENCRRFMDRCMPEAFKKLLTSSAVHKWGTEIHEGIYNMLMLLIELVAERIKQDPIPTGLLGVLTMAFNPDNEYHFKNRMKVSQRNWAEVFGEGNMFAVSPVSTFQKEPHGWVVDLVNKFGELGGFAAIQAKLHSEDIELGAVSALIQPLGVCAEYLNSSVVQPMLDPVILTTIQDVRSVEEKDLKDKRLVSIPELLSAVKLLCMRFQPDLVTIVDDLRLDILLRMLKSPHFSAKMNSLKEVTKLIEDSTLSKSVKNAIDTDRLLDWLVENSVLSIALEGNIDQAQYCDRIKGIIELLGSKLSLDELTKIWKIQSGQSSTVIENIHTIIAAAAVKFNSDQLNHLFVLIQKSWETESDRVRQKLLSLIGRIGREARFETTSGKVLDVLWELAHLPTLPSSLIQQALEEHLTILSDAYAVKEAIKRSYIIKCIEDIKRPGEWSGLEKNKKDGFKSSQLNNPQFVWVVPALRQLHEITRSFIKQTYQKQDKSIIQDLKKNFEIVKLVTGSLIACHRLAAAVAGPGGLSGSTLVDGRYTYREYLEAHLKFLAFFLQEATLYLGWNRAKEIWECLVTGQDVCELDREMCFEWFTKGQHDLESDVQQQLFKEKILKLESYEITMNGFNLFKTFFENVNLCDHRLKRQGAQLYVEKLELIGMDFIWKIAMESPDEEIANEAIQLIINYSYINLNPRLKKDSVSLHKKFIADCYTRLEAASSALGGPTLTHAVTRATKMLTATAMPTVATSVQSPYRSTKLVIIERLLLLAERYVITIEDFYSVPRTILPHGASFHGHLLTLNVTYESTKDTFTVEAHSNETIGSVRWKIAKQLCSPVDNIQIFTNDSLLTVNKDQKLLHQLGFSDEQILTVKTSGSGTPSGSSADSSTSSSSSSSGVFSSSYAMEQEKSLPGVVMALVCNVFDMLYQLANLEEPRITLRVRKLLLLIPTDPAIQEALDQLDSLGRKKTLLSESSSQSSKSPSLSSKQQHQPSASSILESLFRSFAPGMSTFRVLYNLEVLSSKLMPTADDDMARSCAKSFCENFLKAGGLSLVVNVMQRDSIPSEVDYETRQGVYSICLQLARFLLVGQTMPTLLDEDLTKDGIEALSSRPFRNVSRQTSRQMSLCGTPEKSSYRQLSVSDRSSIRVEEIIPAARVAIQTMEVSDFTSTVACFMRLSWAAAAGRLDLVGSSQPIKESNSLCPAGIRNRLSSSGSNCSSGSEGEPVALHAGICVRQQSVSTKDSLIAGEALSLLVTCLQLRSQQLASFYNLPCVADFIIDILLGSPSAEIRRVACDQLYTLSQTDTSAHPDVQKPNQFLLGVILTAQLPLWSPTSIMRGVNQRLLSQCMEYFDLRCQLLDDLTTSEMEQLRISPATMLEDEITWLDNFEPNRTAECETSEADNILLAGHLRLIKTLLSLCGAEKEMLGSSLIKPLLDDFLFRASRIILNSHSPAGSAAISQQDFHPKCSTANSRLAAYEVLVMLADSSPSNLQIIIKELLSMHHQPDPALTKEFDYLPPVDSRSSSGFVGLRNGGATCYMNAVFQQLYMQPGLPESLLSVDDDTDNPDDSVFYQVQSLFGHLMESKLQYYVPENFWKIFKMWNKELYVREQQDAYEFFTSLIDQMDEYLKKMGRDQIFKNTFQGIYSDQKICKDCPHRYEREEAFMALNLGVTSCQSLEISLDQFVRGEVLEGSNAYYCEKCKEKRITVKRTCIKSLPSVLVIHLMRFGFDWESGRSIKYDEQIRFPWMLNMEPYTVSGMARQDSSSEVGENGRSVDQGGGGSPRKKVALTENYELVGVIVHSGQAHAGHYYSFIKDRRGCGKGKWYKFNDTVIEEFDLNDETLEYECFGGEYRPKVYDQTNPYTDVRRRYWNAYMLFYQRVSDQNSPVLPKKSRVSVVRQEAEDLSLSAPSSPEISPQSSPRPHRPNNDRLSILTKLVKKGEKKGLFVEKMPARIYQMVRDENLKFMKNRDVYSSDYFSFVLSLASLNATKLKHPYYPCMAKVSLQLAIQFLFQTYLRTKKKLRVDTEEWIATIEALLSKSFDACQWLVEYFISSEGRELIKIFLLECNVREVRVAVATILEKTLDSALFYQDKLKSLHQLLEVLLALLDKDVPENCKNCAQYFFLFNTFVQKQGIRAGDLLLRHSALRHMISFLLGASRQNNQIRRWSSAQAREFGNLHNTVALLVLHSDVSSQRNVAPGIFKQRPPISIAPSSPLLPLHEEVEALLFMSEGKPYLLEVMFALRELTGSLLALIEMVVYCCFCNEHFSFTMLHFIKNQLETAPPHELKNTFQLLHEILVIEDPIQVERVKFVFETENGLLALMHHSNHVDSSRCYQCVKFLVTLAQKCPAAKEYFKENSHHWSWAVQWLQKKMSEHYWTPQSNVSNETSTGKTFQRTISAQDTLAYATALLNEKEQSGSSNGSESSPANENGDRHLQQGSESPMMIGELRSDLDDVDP

CC(NC(=O)CCl)c1cccc(Cl)c1 (stereo not given)
inactive: [1] -0.35 | [2] -0.146 | [3] -0.342 | [4] -0.639 | [5] -0.845
